High-throughput results from PubChem.
This excerpt belongs to a sample that is enriched for hits.
Choline anaer gr: growth inhibitors of anaerobic choline-fed gram-negatives, minimal medium, absorbance. Gram-negative bacterium anaerobic choline minimal medium; hits give low values. AID 1963822, 2024. 0.2% of 55,000 active. calls only; call rule not given here
Starred values were filed as active, the others as inactive; i = inactive; + = active, no number; ! = not confirmed by another sample.

SMILES	Choline anaer gr
Cn1c(=O)n(C)c2cc(N3CCCC3)c(NC(=O)Nc3ccc4c(c3)OCCO4)cc21	+
COc1ccc(NC(=O)C2CCC(=O)N2S(=O)(=O)c2ccccc2)cc1OC (configuration not stated)	i
Cc1oc2ncnc(N3CCCCC3)c2c1C(=O)Nc1cccc(Cl)c1	i
CCc1nc(OCC(=O)Nc2cc(C)cc(C)c2)c2ccccc2n1	i
CCCCN(C)c1ccc(NS(=O)(=O)c2ccc(Br)cc2)c(C(=O)O)c1	i
CC(C)CCNC(=O)CN1C(=O)C2CCCC2=Nc2ccccc21 (configuration not stated)	i
Cc1ccc(S(=O)(=O)N2CCC3(CC2)NCCN=C3NCc2ccccc2)c(C)c1	i
Cc1noc(C)c1C1CCCN1C(=O)c1cc(C2CC2)on1 (configuration not stated)	+
CCCCNC(=O)CSc1nc(-c2ccc(C(C)C)cc2)no1	+
CCOc1cccc(-c2noc(-c3nn(-c4ccc(C)c(C)c4)ccc3=O)n2)c1	i
COc1ccc(Cl)cc1NC(=O)c1cnn(-c2ccc(Br)cc2)c1	i
O=C(O)CCC/C=C/C[C@@H]1[C@@H](/C=C/[C@@H](O)COc2cccc(C(F)(F)F)c2)[C@H](O)C[C@@H]1O	i
Cc1cc(C)c(S(=O)(=O)N(C)CCc2noc(COc3ccc(Cl)cc3)n2)c(C)c1	i
Cc1[nH]c(C)c(S(=O)(=O)N2CCC(C(=O)N3CCC(C)CC3)CC2)c1C(=O)N1CCCCC1	i
Cc1cccc(N2CCN(C(=O)CC3=NS(=O)(=O)c4ccccc4N3)CC2)c1C	i
CCCCN(C)c1ccc(NC(=O)c2ccccc2Cl)c(C(=O)O)c1	+
O=S(=O)(NC1CCCCC1)c1ccc(-c2nnc(C3CCC3)o2)o1	i
Cc1ccc2[nH]c(C(=O)NCc3ccccc3Cl)cc2c1	i
CCCCC/C=C\C/C=C\CCCCCCCC(N)=O	i
CCN(Cc1ccccc1)Cc1cc(=O)n2nc(C3CC3)sc2n1	i
CN1CCN(CCNC(=O)c2cc3n(n2)CCCC3)CC1	i
O=C(O)CCC/C=C\C[C@@H]1[C@@H](/C=C/[C@@H](O)COc2cccc(C(F)(F)F)c2)[C@H](O)C[C@@H]1O	+!
O=C(NCc1ccc2[nH]c3c(c2c1)CCCC3)c1ccccc1	i
CN1CCN(S(=O)(=O)c2cc(-c3ccc(=O)[nH]n3)ccc2Cl)CC1	i
Cc1cc(C)n(-c2cc(Nc3ccc(Br)cc3)ncn2)n1	i
SMILES	Choline anaer gr
CC1(C(=O)NC2CCCC2)Cn2c(cc3ccccc32)C(=O)N1C1CC1 (configuration not stated)	i
Cc1nc(OCC(=O)Nc2ccc(F)cc2F)c2ccccc2n1	+
CN1CCN(c2ccc(NC(=O)c3ccccc3Cl)c(C(=O)O)c2)CC1	i
CC(c1nnc(SCC(=O)N2CCc3cc(Br)ccc32)n1C)N1C(=O)COc2ccccc21 (configuration not stated)	i
COc1ccc2[nH]c3c(c2c1)CCNC3c1cccc(O)c1 (configuration not stated)	i
CN(CCNc1ncnc2onc(-c3cccc(Cl)c3)c12)C1CCCCC1	+
CCCCC/C=C\C/C=C\CCCCCCCC(=O)O	i
CCc1ccc(OCc2nc(CCN(C)C(=O)Nc3ccc(C(=O)OC)cc3)no2)cc1	+
O=C(Nc1cnn(-c2ncc(N3CCCC3)cn2)c1)NC1CCCC1	i
CCCCC/C=C\C/C=C\C/C=C\C/C=C\CCCC(=O)O	i
O=C(Nc1ccccc1)c1cccc(-c2cc(N3CCCC3)ncn2)c1	i
COc1ccc(-c2cnn3c(SCC(=O)N4CCc5ccccc54)cc(C)nc23)cc1OC	i
CC(=O)Nc1sc2c(c1-c1nc3ccccc3s1)CCN(C(C)C)C2	i
Clc1cccc(-c2noc3ncnc(NCc4ccc5c(c4)OCO5)c23)c1	i
O=C1Nc2ccccc2C1Cc1ccccc1F (configuration not stated)	i
Cc1nc2sccn2c(=O)c1NC(=O)c1ccc2c(c1)OCO2	i
CCN(CC)S(=O)(=O)c1ccc(C(=O)N(c2ccc(C)c(Cl)c2)C2C=CS(=O)(=O)C2)cc1 (configuration not stated)	i
Cc1ccc(COC2CN(S(=O)(=O)c3ccc(C)cc3)C2)cc1	i
O=c1c2cc3c(cc2nc(SCc2nc(-c4ccccc4Br)no2)n1C1CC1)OCO3	i
CN1CCc2c(sc(NC(=O)C3CC3)c2-c2nc3ccccc3s2)C1	i
CCc1ccc(-c2[nH]c3ccccc3c2NC(=O)Nc2cccc(C(=O)OC)c2)cc1	i
